Assay outcomes as filed in PubChem BioAssay.
In the library only some 2.5% were active in any assay of this set; here they are far more common.
Efflux pump mplx = inhibitors of Candida antifungal efflux pumps expressed in yeast; S. cerevisiae Candida pump triplex, Nile Red efflux; inhibition, % at 10 µM; actives 0.44% (n = 330,000); AID 485275;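 active = plate passing quality check with inhibition over a set limit, or well fluorescence over plate mean plus 4 SD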;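 note: Nile Red retained in pooled yeast measured as flow cytometry median fluorescence; higher means more Nile Red kept so more efflux inhibition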
Mot1-301 SUMO = inhibitors of SUMOylation pathway: yeast Mot1-301 growth rescue. S. cerevisiae Mot1-301 growth rescue, ATP luminescence, 38.5C; percent above DMSO median, 100 means doubled. growth rescue, % at 18.8 µM. actives 1% (n = 320,000). AID 2716;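 active = every valid replicate shows activation above 250% relative to neutral control wells; inactive = the rest, any valid replicate at or below 250%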
ATG4B inh = inhibitors of human ATG4B cysteine protease; Q9Y4P1; ATG4B cleavage of LC3-PLA2, NBD-HPC fluorescence, 1 h; inhibition, % at 8.33 µM; actives 0.51% (n = 340,000); AID 504462; in the data active = inhibition above about 40%
V-ATPase pHluor = regulators of yeast V-ATPase proton transport. AID 504577. actives 0.37% (n = 350,000). S. cerevisiae, pHLuorin cytosolic pH fluorescence. response, % at 10 µM; in the data active = response mostly above about 7.3%, no sharp cut-off; inactive = mostly below about 5.4%; note: actives read high
AI-2 QS mod = modulates the Vibrio harveyi AI-2 quorum sensing system | actives 0.4% (n = 300,000) | activity change, % at 7.5 µM | AID 2094 | Vibrio harveyi JMH597 AI-2 luminescence/OD600 ratio, 9 h; hits give low values; strain lacks LuxN and CqsS sensors; 0 = neutral-control median; in the data active = activity change below about -75%, passing the limit was not always enough;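 note: luminescence divided by OD600 gain over 9 h not by final OD600 alone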
VATPase regulator = yeast V-ATPase proton transport regulation; response, % at 10 µM; actives 2% (n = 980); shares compounds with V-ATPase pHluor; S. cerevisiae pHLuorin cytosolic pH; in the data active = response above about 24%
Numbers stand for hits; 0 = inactive; - = not tested or not shown.

SMILES	Efflux pump mplx	Mot1-301 SUMO	ATG4B inh	V-ATPase pHluor	AI-2 QS mod	VATPase regulator
COc1ccccc1N1CC(C(=O)Nc2ccccc2N2CCCC2)CC1=O (configuration not stated)	0	0	0	7.6	0	0
Cn1c2ccccc2n2c(=O)c(Cl)c(-c3ccccc3)c(C#N)c12	0	0	0	0	0	-
Cc1cc(N2CCN(c3ccccn3)CC2)n2nc(C)nc2n1	0	0	0	8.4	0	0
Cc1c(N=Cc2c(O)n(C3CCCCC3)c(=O)[nH]c2=O)c(=O)n(-c2ccccc2)n1C	0	0	0	19.3	0	0
O=C(NCCS(=O)(=O)N1CCN(c2ccccc2)CC1)C1CCCC1	0	0	0	0	0	-
CC(=O)Nc1ccc(C(=O)N/N=C/c2cc(Br)cc(Br)c2O)cc1	0	0	0	0	0	-
Cc1noc(NS(=O)(=O)c2ccc(NC(=O)/C=C/c3ccccc3)cc2)c1C	0	0	0	13.0	-	0
Cn1c(SCC(=O)Nc2ccccc2)nc(O)cc1=O	0	0	0	8.9	0	0
Oc1ccc(Cl)cc1CNCc1ccc(Cl)cc1	0	0	0	0	-	-
CC1CCCCN1CC(O)COCc1ccc(Cl)cc1 (configuration not stated)	0	0	0	0	0	-
COc1cccc(C(N)=O)c1	0	0	0	11	0	0
CC1CCCN(C(=O)CSc2cnc3ccccc3n2)C1 (configuration not stated)	0	0	0	0	0	-
CCn1c(SCC(=O)NCC(=O)Nc2ccc(F)cc2)nnc1-c1cccs1	0	0	0	8.6	0	0
C/C(=N/NC(=O)c1cccs1)c1cccs1	0	0	0	0	0	-
CCOC(=O)Nc1ccc2c(c1)N(C(=O)CCN(CC)CC)c1ccccc1CC2	0	0	0	7.8	0	0
